# Measurements taken from PubChem BioAssay AID1240 (Sanford-Burnham Center for Chemical Genomics, 2008).
# The whole screen tested about 50,000 compounds, of which about 800 (1.6%) showed an effect of 50% or more. This is one part of a sample in which strong results are shown more often than they occur.
# Target: Bcl-2-like protein 10 (Homo sapiens) (UniProt Q9HD36)
# Assay: TR3 peptide-Bcl-B binding displacers, biochemical primary FP assay, phenotype converters (AID 1240);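 further: 0% = Bcl-B with tracer peptide and DMSO and 100% = tracer peptide lacking Bcl-B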
# Details: GST-Bcl-B / FITC-TR3 peptide fluorescence polarization; stronger effect = higher value; compound at 3.75 mg/L
# Chain of Bcl-2-like protein 10 (Homo sapiens) (Q9HD36 whole entry, looked up): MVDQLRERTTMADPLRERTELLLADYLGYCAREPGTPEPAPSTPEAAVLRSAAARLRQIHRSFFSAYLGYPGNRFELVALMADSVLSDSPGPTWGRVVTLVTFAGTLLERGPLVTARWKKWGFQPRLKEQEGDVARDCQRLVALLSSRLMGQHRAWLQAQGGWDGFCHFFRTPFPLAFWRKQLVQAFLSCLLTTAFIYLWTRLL
row,SMILES,displacement
1,COc1cc(/C=C2\SC(NC(C)=O)=NC2=O)cc(Br)c1OC,11.8%
2,O=c1/c(=C/c2cn(Cc3ccc(F)cc3)c3ccccc23)sc2nc3ccccc3n12,2.3%
3,Cc1ccc(-c2nn(-c3ccccc3)cc2/C=C(\C#N)C(N)=O)o1,61.7%
4,O=c1[nH]c(/C=C/c2ccc(OCc3ccccc3)cc2)c([N+](=O)[O-])c(=O)[nH]1,114%
5,COc1c(Cl)cc(C(=O)Nc2c(C)cccc2C)cc1Cl,6.7%
6,CC1=C(C(=O)OC2CCCCC2)C(c2ccc(N(C)C)cc2)NC(=O)N1 (stereo not given),99.1%
7,O=C1OC(c2ccccc2F)=N/C1=C\c1ccccc1[N+](=O)[O-],4.1%
8,COc1ccc(C2CC(O)C(C)C(c3ccc(OC)cc3)N2)cc1 (stereo not given),7.8%
9,O=C(COc1ccccc1Cl)NNC(=O)c1ccccn1,-13%
10,CCOc1cc(/C=C2\SC(=S)N(CCS(=O)(=O)O)C2=O)ccc1O,-60.3%
11,CCOC(=O)C1=C(C)N=c2s/c(=C\c3ccc(NC(C)=O)cc3)c(=O)n2C1c1ccccc1 (stereo not given),-24.8%
12,CCCOc1ccc(Cl)cc1/C=C(/C#N)c1nc2ccc(C)cc2[nH]1,15.5%
13,Fc1ccc(/C=N/Nc2nnc(-c3ccccc3)c(-c3ccccc3)n2)cc1,5.2%
14,Cc1ccc(-n2cnc3sc(C)c(C)c3c2=O)cc1,-0.9%
15,COc1ccc(/C=C2/N=C(c3ccc(C)cc3)OC2=O)cc1Br,127%
16,O=C1c2ccc(Oc3ccc([N+](=O)[O-])cc3)cc2C(=O)N1c1cccc(-c2nc3ccccc3o2)c1,-3.8%
17,CCCOc1cccc(C(=O)Nc2ccc(F)c([N+](=O)[O-])c2)c1,13.4%
18,COc1ccc(C(=O)Nn2cc3cc([N+](=O)[O-])ccc3n2)cc1,-9.5%
19,CC(C)(C)c1ccc(-c2nn(CNc3cccc(Cl)c3)c(=S)o2)cc1,14%
20,CCOc1ccc(C(=O)Nc2ccc([N+](=O)[O-])cc2)cc1Cl,-9.7%
21,Cc1ccc(-c2ccc(C=C3C(=O)NC(=O)NC3=O)o2)c(Br)c1,-9.6%
22,CCN(CC)c1ccc(/C=C2/C(=O)NN(c3ccc(C)cc3)C2=O)c(O)c1,23.1%
23,COc1ccc(NC(=O)/C(=C\c2ccccc2OC)NC(=O)c2ccccc2OC)cc1,3%
24,COC(=O)c1cc(-c2ccc(OC)cc2)nc2ccc(Br)cc12,-4.1%
25,COc1ccc(/C=c2\sc3nc(-c4ccccc4)nn3c2=O)cc1,77.5%
26,COc1cc(OC)c(OC)cc1/C=C/c1cc(C(F)(F)F)[nH]c(=O)n1,7.5%
27,COc1cc(OC)cc(C(=O)Nc2ccc(-c3nc4cc(C)cc(C)c4o3)cc2)c1,55.3%
28,Cc1ccc(N2C(=O)NC(=O)/C(=C\c3ccc(-c4ccc(C)c([N+](=O)[O-])c4)o3)C2=O)cc1,151%

row,SMILES,displacement
1,CC(C)COc1ccc(C(=O)Nc2ccc(-c3nc4ncccc4o3)cc2)cc1,50.1%
2,CCOC(=O)c1c(-c2ccc(C)cc2)csc1NC(=O)C(C)(C)C,7.5%
3,CCN(CC)c1ccc(C=C(C(C)=O)C(C)=O)c(OC(C)=O)c1,48.6%
4,Cc1ccc2nsnc2c1NC(=O)c1ccc(-c2cccc(Cl)c2)o1,1.4%
5,Cc1cc(-c2ccc(C=C3C(=O)NC(=S)NC3=O)o2)c([N+](=O)[O-])cc1C,26.1%
6,C=CCN1C(=O)/C(=C\c2ccccc2OCc2ccc(Cl)cc2)SC1=S,23.3%
7,COc1ccc(N2C(=O)c3ccccc3NC2c2ccc(OC)c(CN3C(=O)c4ccccc4C3=O)c2)cc1 (stereo not given),-4.2%
8,COc1ccc(C2Nc3ccccc3NC3=C2C(=O)CC(c2ccccc2)C3)c(OC)c1 (stereo not given),5.9%
9,O=C1CS/C(=N/N=C/c2ccc(-c3ccc(Cl)cc3)o2)N1,-6.7%
10,O=C(Nc1cccc(-c2nc3cc(Cl)ccc3o2)c1)c1cccc([N+](=O)[O-])c1,-3.3%
11,CCCCN(CCCC)S(=O)(=O)c1ccc(C)cc1,-6.8%
12,O=C(Nc1ccc(NC(=O)c2cccc(Br)c2)cc1)c1ccccc1,0%
13,O=C1C(=O)N(c2cccc(Br)c2)C(c2ccccc2)/C1=C(/O)c1ccccc1 (stereo not given),12%
14,NS(=O)(=O)c1ccc(NC(=O)COc2ccc3ccccc3c2)cc1,3%
15,C=CCN1C(=O)/C(=C\c2cc(Br)ccc2OCCOc2cccc(OC)c2)SC1=S,-43.6%
16,O=C1c2ccccc2C(=O)C1C1=CC(c2ccccc2)C(c2ccccc2)N=N1 (stereo not given),-10%
17,O=C(CC(c1ccccc1)c1ccccc1)Nc1ccccc1Br,-11.6%
18,COc1ccc(/C=C2\SC(=S)N(CC(=O)Nc3ncc(Cc4cccc([N+](=O)[O-])c4)s3)C2=O)cc1OC,9.7%
19,CNc1c(Cl)c(Cl)c(Cl)c2c1C(=O)c1ccccc1C2=O,11.2%
20,COc1cccc(N2C(=O)NC(=O)/C(=C/C=C/c3ccco3)C2=O)c1,-47.4%
21,C=CCNC(=O)c1ccc(OCc2ccccc2)cc1,10.2%
22,C#CCn1cc(/C=C2\C(=O)NC(=O)N(c3ccc(Cl)cc3)C2=O)c2ccccc21,37.5%
23,Cc1cc(C=C2C(=O)NC(=O)NC2=O)c(C)n1-c1ccc(Cl)cc1,106%
24,O=C(O)CCCCCN1C(=O)C(O)=C(C(=O)/C=C/c2ccccc2)C1c1ccccc1Cl (stereo not given),-7.2%
25,CC1=C(C(=O)Nc2ccc(C)cc2)C(c2ccccc2Br)NC(=S)N1 (stereo not given),84.9%
26,CC1=C(C(=O)OCCc2ccccc2)C(c2ccccc2Cl)CC(=O)N1 (stereo not given),-7.2%
27,COc1cc(NC(=O)c2ccc(-c3ccccc3[N+](=O)[O-])o2)ccc1NC(=O)c1ccco1,7.1%
